Results published in PubChem BioAssay (NCATS).
Results filed as inconclusive are left out. The source made the active and inactive calls. Unless noted, the call rests on the fitted dose curve; in most records, active means well fitted cell-killing curve with a large enough effect; inconclusive means small, poorly fitted or top-dose-only effect, or effect the other way; inactive means no such curve, though single readings can be large or run the other way.

What was measured:
[1] = Quantitative High-Throughput drug screen in 47 multiple myeloma cell lines against the NCATS MIPE library collection: KMS34_JCRB cell viability assay (AID 1918985); further: nearly all actives have a fitted effect of over 40% in size
Procedure, shortened: (§1)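 500 cells/well; MIPE 4.0 drugs pin-transferred; 48 h, 37C, 5% CO2. CellTiter-Glo, 5 min RT, luminescence. Controls: DMSO 100%, media 0%.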

[2] = Quantitative High-Throughput drug screen in 47 multiple myeloma cell lines against the NCATS MIPE library collection: OCIMY7_PLB cell viability assay (AID 1918987); further: nearly all actives have a fitted effect of over 65% in size
Procedure, shortened: as §1

[3] = Quantitative High-Throughput drug screen in 47 multiple myeloma cell lines against the NCATS MIPE library collection: OCIMY5_PLB cell viability assay (AID 1918988); further: nearly all actives have a fitted effect of over 65% in size
Procedure, shortened: as §1

[4] = Quantitative High-Throughput drug screen in 47 multiple myeloma cell lines against the NCATS MIPE library collection: OPM1_PLB cell viability assay (AID 1918989); further: nearly all actives have a fitted effect of over 40% in size
Procedure, shortened: as §1

[5] = Quantitative High-Throughput drug screen in 47 multiple myeloma cell lines against the NCATS MIPE library collection: SKMM1_PLB cell viability assay (AID 1919863); details: SKMM1 myeloma viability, CellTiter-Glo ATP, 48 h; viability: stronger effect = lower value; further: nearly all actives have a fitted effect of over 35% in size
Procedure, shortened: as §1

[6] = Quantitative High-Throughput drug screen in 47 multiple myeloma cell lines against the NCATS MIPE library collection: XG1_PLB cell viability assay (AID 1919866); further: nearly all actives have a fitted effect of over 35% in size
Procedure, shortened: as §1

[7] = Quantitative High-Throughput drug screen in 47 multiple myeloma cell lines against the NCATS MIPE library collection: VP6_DJ cell viability assay (AID 1919867); further: nearly all actives have a fitted effect of over 40% in size
Procedure, shortened: as §1

[8] = Quantitative High-Throughput drug screen in 47 multiple myeloma cell lines against the NCATS MIPE library collection: PE2_PLB cell viability assay (AID 1919869); further: nearly all actives have a fitted effect of over 35% in size
Procedure, shortened: as §1

[9] = Quantitative High-Throughput drug screen in 47 multiple myeloma cell lines against the NCATS MIPE library collection: PCM6_Riken cell viability assay (AID 1919870); further: nearly all actives have a fitted effect of over 30% in size
Procedure, shortened: as §1

[10] = Quantitative High-Throughput drug screen in 47 multiple myeloma cell lines against the NCATS MIPE library collection: KMS11_JCRBsus cell viability assay (AID 1919873); further: nearly all actives have a fitted effect of over 50% in size
Procedure, shortened: as §1

[11] = Quantitative High-Throughput drug screen in 47 multiple myeloma cell lines against the NCATS MIPE library collection: KMS28BM_JCRB cell viability assay (AID 1919874); further: nearly all actives have a fitted effect of over 35% in size
Procedure, shortened: as §1

[12] = Quantitative High-Throughput drug screen in 47 multiple myeloma cell lines against the NCATS MIPE library collection: UTMC2_PLB cell viability assay (AID 1919868); details: CellTiter-Glo ATP luminescence, 48 h; viability (% of DMSO control): at 45.8 µM (top of the series) unless noted; further: nearly all actives have a fitted effect of over 55% in size
Procedure, shortened: as §1

[13] = Quantitative High-Throughput drug screen in 47 multiple myeloma cell lines against the NCATS MIPE library collection: RPMI8226_ATCC cell viability assay (AID 1919871); further: nearly all actives have a fitted effect of over 30% in size
Procedure, shortened: as §1

[14] = Quantitative High-Throughput drug screen in 47 multiple myeloma cell lines against the NCATS MIPE library collection: OPM2_DSMZ cell viability assay (AID 1919872); further: nearly all actives have a fitted effect of over 30% in size
Procedure, shortened: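 Myeloma cells (500 per well) were exposed to MIPE 4.0 compounds by pin transfer and incubated 48 hours at 37C, 5% CO2. Viability was read as ATP by CellTiter-Glo luminescence, normalised to DMSO (100%) and media-only (0%) wells.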

[15] = qHTS drug screen for cell cycle checkpoint inhibitors in PARPi-resistant BRCA-mutant ovarian cancer cell lines. (AID 1963452; calls by dose curve); details: PEO1/OlaR viability, CellTiter-Glo luminescence, 96 h; for Z-AUC: stronger effect = lower value
Procedure, shortened: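 PEO1, PEO4 and PEO1/OlaR ovarian cancer cells, 600 per well, exposed 96 h at 37C to a dilution series. Viability read by CellTiter-Glo luminescence, normalized to DMSO and empty wells; activity summarized as Z-AUC.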

[16] = qHTS for identification of novel therapeutic agents for treatment of microphthalmiaassociated transcription factor (MiT) renal cell carcinoma (RCC) (AID 1963991; calls by dose curve); details: CellTiter-Glo, 48 h; for z-score: stronger effect = lower value; for Potency: active = Z-AUC below -0.8 in all three lines
Procedure, shortened: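 Curves over 11 concentrations were fitted to CellTiter-Glo luminescence, scaled between empty wells (0%) and DMSO (100%) viability. Cells were UOK109, UOK124 and UOK145 TFE3-fusion RCC lines at 500/well, exposed 48 hours at 37 C.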

[17] = Quantitative High-Throughput drug screen in 47 multiple myeloma cell lines against the NCATS MIPE library collection: U266_ATCC cell viability assay (AID 1919864); further: nearly all actives have a fitted effect of over 35% in size
Procedure, shortened: as §1

[18] = Quantitative High-Throughput drug screen in 47 multiple myeloma cell lines against the NCATS MIPE library collection: XG6_PLB cell viability assay (AID 1919865); further: nearly all actives have a fitted effect of over 40% in size
Procedure, shortened: as §1

[19] = measured here: PEO1 parental Z-AUC
[20] = TFE3-RCC UOK109 viability, measured here: UOK109 Z-AUC
[21] = TFE3-RCC viability, measured here: UOK124 Z-AUC
[22] = TFE3-RCC viability, measured here: UOK145 Z-AUC
Potency means the concentration at half of the fitted maximal effect.

## CCC(=C(c1ccccc1)c1ccc(OCCN(C)C)cc1)c1ccccc1
[1]
  Potency: inactive
[2]
  Potency: 20.9 µM (active)
[3]
  Potency: 29.6 µM (active)
[4]
  Potency: 20.9 µM (active)
[5]
  Potency: 20.9 µM (active)
[6]
  Potency: 16.6 µM (active)
[7]
  Potency: 20.9 µM (active)
[8]
  Potency: 26.4 µM (active)
[9]
  Potency: 23.5 µM (active)
[10]
  Potency: 20.9 µM (active)
[11]
  Potency: 20.9 µM (active)

## O=C(O)[C@H](Cc1c[nH]c2ccccc12)N1C(=O)c2ccccc2C1=O
[1]
  Potency: inactive
[2]
  Potency: 30.3 µM (active)
[3]
  Potency: inactive
[4]
  Potency: inactive
[5]
  viability: 111% (inactive)
[7]
  Potency: 48.1 µM (active)
[12]
  viability (% of DMSO control): 115% [at 92.2 µM] (active)
[13]
  Potency: inactive
[14]
  Potency: inactive
[10]
  Potency: inactive
[11]
  Potency: inactive
[15]
  Z-AUC: 1.05 (inactive)
[15]; [19]
  Z-AUC: 0.982
[15]; measured here: PEO4 Z-AUC
  Z-AUC: 0.872
[16]; [20]
  z-score: 0.59
[16]; [21]
  z-score: 0.462
[16]; [22]
  z-score: 0.777

## CC[C@@H]1C(=O)N(C)c2cnc(Nc3ccc(C(=O)NC4CCC(N5CCN(CC6CC6)CC5)CC4)cc3OC)nc2N1C(C)C (some centres not stated)
[1]
  Potency: 0.105 µM (active)
[2]
  Potency: 0.833 µM (active)
[3]
  Potency: 0.0743 µM (active)
[4]
  Potency: 0.166 µM (active)
[5]
  Potency: 2.35 µM (active)
[17]
  Potency: 5.9 µM (active)
[6]
  Potency: 0.0187 µM (active)
[7]
  Potency: 1.66 µM (active)
[8]
  Potency: 8.33 µM (active)
[9]
  Potency: 1.87 µM (active)
[13]
  Potency: 8.33 µM (active)
[14]
  Potency: 0.118 µM (active)
[10]
  Potency: 0.0296 µM (active)
[11]
  Potency: 0.0372 µM (active)
[15]
  Potency: 0.0871 µM (active)
[15]; [19]
  Z-AUC: -2.37
[15]; measured here: PEO4 Z-AUC
  Z-AUC: -1.84
[16]; TFE3-RCC UOK109 viability
  Potency: 3.72 µM (active)
[16]; [20]
  z-score: -1.29
[16]; [21]
  z-score: -2.06
[16]; [22]
  z-score: -1.66

## CCOc1cc2ncc(C#N)c(Nc3ccc(F)c(Cl)c3)c2cc1NC(=O)C=CCN(C)C
[1]
  Potency: 4.69 µM (active)
[2]
  Potency: 0.0743 µM (active)
[3]
  Potency: 0.264 µM (active)
[4]
  Potency: 11.8 µM (active)
[5]
  Potency: 16.6 µM (active)
[17]
  Potency: 18.7 µM (active)
[6]
  Potency: 10.5 µM (active)
[12]
  Potency: 0.296 µM (active)
[8]
  Potency: 5.9 µM (active)
[9]
  Potency: 1.66 µM (active)
[13]
  Potency: 10.5 µM (active)
[14]
  Potency: 14.8 µM (active)
[10]
  Potency: 2.64 µM (active)
[11]
  Potency: 3.32 µM (active)
[16]; TFE3-RCC UOK109 viability
  Potency: 0.0118 µM (active)
[16]; [20]
  z-score: -2.91
[16]; [21]
  z-score: -1.47
[16]; [22]
  z-score: -1.07

## COc1cc2c(cc1-c1c(C)noc1C)ncc1[nH]c(=O)n([C@H](C)c3ccccn3)c12
[1]
  Potency: 0.469 µM (active)
[2]
  Potency: 18.7 µM (active)
[3]
  Potency: 1.05 µM (active)
[4]
  Potency: 1.48 µM (active)
[5]
  Potency: 0.743 µM (active)
[18]
  Potency: 5.26 µM (active)
[6]
  Potency: 5.9 µM (active)
[7]
  Potency: 0.833 µM (active)
[8]
  Potency: 14.8 µM (active)
[9]
  Potency: 6.62 µM (active)
[13]
  Potency: 7.43 µM (active)
[10]
  Potency: 0.264 µM (active)
[11]
  Potency: 0.332 µM (active)
[15]
  Z-AUC: -1.31 (inactive)
[15]; [19]
  Z-AUC: -1.04
[15]; measured here: PEO4 Z-AUC
  Z-AUC: -1.54

## CCn1nnc2c(N3CCOCC3)nc(-c3ccc(NC(=O)Nc4ccc(C(=O)N5CCN(C)CC5)cc4)cc3)nc21
[1]
  Potency: 0.148 µM (active)
[2]
  Potency: 3.72 µM (active)
[3]
  Potency: 0.469 µM (active)
[4]
  Potency: 0.0059 µM (active)
[5]
  Potency: 0.059 µM (active)
[12]
  Potency: 0.0053 µM (active)
[9]
  Potency: 0.0332 µM (active)
[13]
  Potency: 0.0526 µM (active)
[14]
  Potency: 0.0935 µM (active)
[10]
  Potency: 0.0235 µM (active)
[11]
  Potency: 0.0042 µM (active)
[15]
  Z-AUC: -0.869 (inactive)
[15]; [19]
  Z-AUC: -1.58
[15]; measured here: PEO4 Z-AUC
  Z-AUC: -1.65
[16]; TFE3-RCC UOK109 viability
  Potency: 0.526 µM (active)
[16]; [20]
  z-score: -1.28
[16]; [21]
  z-score: -1.68
[16]; [22]
  z-score: -1.94

## CCn1cc(-c2ccnc3[nH]c(-c4cccc(CN(C)C)c4)cc23)c(-c2ccc(NC(=O)N(C)C)cc2)n1
[1]
  Potency: 10.5 µM (active)
[2]
  Potency: 0.187 µM (active)
[3]
  Potency: 4.18 µM (active)
[5]
  Potency: 18.7 µM (active)
[17]
  Potency: 14.8 µM (active)
[18]
  Potency: 0.935 µM (active)
[6]
  Potency: 1.18 µM (active)
[12]
  Potency: 0.743 µM (active)
[8]
  Potency: 11.8 µM (active)
[9]
  Potency: 9.35 µM (active)
[13]
  Potency: 14.8 µM (active)
[14]
  Potency: 11.8 µM (active)
[10]
  Potency: 0.833 µM (active)
[11]
  Potency: 6.62 µM (active)
[15]
  Potency: 2.45 µM (active)
[15]; [19]
  Z-AUC: -1.7
[15]; measured here: PEO4 Z-AUC
  Z-AUC: -1.88

## Nc1nccc(Oc2ccc(NC(=O)c3c[nH]cc(-c4ccc(F)cc4)c3=O)cc2F)c1Cl
[1]
  Potency: 18.7 µM (active)
[2]
  Potency: 18.7 µM (active)
[3]
  Potency: 26.4 µM (active)
[4]
  Potency: 23.5 µM (active)
[5]
  Potency: 23.5 µM (active)
[18]
  Potency: 16.6 µM (active)
[6]
  Potency: 18.7 µM (active)
[7]
  Potency: 16.6 µM (active)
[12]
  Potency: 29.6 µM (active)
[8]
  Potency: 18.7 µM (active)
[13]
  Potency: 20.9 µM (active)
[11]
  Potency: 20.9 µM (active)

## COc1ccc(-n2nc(C(N)=O)c3c2C(=O)N(c2ccc(N4CCCCC4=O)cc2)CC3)cc1
[1]
  Potency: inactive
[2]
  Potency: inactive
[3]
  Potency: inactive
[4]
  Potency: inactive
[6]
  Potency: inactive
[12]
  Potency: inactive
[8]
  Potency: inactive
[9]
  Potency: inactive
[13]
  Potency: inactive
[14]
  Potency: inactive
[10]
  Potency: inactive
[11]
  Potency: inactive
[15]
  Z-AUC: 1.05 (inactive)
[15]; [19]
  Z-AUC: 0.968
[15]; measured here: PEO4 Z-AUC
  Z-AUC: 0.601

## Cc1cc(Nc2cc(N3CCN(C)CC3)nc(Sc3ccc(NC(=O)C4CC4)cc3)n2)n[nH]1
[1]
  Potency: 14.8 µM (active)
[2]
  Potency: 0.296 µM (active)
[3]
  Potency: 5.26 µM (active)
[4]
  Potency: 5.9 µM (active)
[5]
  Potency: 16.6 µM (active)
[18]
  Potency: 13.2 µM (active)
[6]
  Potency: 4.18 µM (active)
[7]
  Potency: 18.7 µM (active)
[12]
  Potency: 0.001 µM (active)
[8]
  Potency: 14.8 µM (active)
[9]
  Potency: 23.5 µM (active)
[13]
  Potency: 13.2 µM (active)
[10]
  Potency: 2.35 µM (active)
[11]
  Potency: 6.62 µM (active)
[15]
  Z-AUC: 0.654 (inactive)
[15]; [19]
  Z-AUC: -0.131
[15]; measured here: PEO4 Z-AUC
  Z-AUC: -0.437
